Biological target: Solute carrier family 2, facilitated glucose transporter member 1 (Homo sapiens) (UniProt P11166)
Test: ST_JUDE_LEISH: Cytotoxicity at 2uM final concentration against transgenic Leishmania Mexicana promastigotes LmGLUT1 that are glucose transport deficient and complemented with the human glucose transporter GLUT1. Activity is measured by DNA content using SYBR green in vitro
Type: functional

Solute carrier family 2, facilitated glucose transporter member 1 (Homo sapiens), sequence (P11166 whole entry): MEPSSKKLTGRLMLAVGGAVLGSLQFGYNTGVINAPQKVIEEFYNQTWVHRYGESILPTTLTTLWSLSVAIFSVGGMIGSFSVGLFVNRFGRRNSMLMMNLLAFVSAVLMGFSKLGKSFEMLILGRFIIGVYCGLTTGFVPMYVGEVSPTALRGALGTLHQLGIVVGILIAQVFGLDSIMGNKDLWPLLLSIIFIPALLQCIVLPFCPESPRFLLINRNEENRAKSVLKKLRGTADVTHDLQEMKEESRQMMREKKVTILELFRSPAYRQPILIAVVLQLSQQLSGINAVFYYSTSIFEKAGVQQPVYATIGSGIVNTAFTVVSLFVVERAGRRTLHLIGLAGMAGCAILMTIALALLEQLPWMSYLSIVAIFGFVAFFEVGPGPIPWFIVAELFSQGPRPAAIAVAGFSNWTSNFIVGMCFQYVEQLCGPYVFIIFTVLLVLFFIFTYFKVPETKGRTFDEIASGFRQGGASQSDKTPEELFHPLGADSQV

SMILES	inhibition
CC(C)N(Cc1ccc(-c2ccc(C(F)(F)F)cc2)cc1)C(=O)Cn1c(SCc2cccc(F)c2F)cc(=O)c2cc(CN3CCCCC3)ccc21	2.18%
COc1cc(Cc2cnc(NCCN3CCNCC3)nc2N)ccc1OCc1ccc(C(F)(F)F)cc1	3.49%
CCn1c(-c2nonc2N)nc2c(-c3cccc(NC(=O)Nc4cccc(C#N)c4)c3)ncc(OCCCN)c21	4.72%
Nc1ncc(-c2ccc(F)c(Cl)c2)c(N)n1	1.16%
CC(C)[C@H](NC(=O)c1ccc(O)c(-c2cccc(C(F)(F)F)c2)c1)C(=O)NCCN1CCCCC1	-0.28%
CCCCCCCCc1c(C)nc(C)c(C#N)c1O	5.8%
O=C(Nc1cccc(CN2CCCN(Cc3cccc(O)c3)CC2)c1)c1ccc2ccccc2c1	1.01%
O=C(Nc1nc2cc(S(=O)(=O)NCCc3ccc(F)cc3)ccc2n1CCCn1ccnc1)c1ccc(Cl)cc1	1.74%
Cc1c(CNCCN2CCCCC2)c(C(=O)O)c(C)n1Cc1ccc(Cl)cc1	-0.09%
N=C(N)NN=Cc1ccc2c(c1)Cc1ccccc1-2	8.82%
O=C(NCCCCCN1CCC(c2c[nH]c3ccccc23)C1)Nc1ccc(Cl)c(Cl)c1 (stereo unspecified)	3.7%
Cc1ccccc1C1CCN(C2CCC(NC(=O)/C=C/c3ccc(C(F)(F)F)cc3F)CC2)CC1 (stereo unspecified)	1.85%
CN(C)c1cc(C(=O)N[C@@H](Cc2ccccc2)[C@H](O)CNC2CCCCC2)cc2[nH]ccc12	5.43%
CC(C)CNC(=S)N1CCCN(c2nc3ccc(Cl)cc3s2)CC1	3.18%
O=C(/C=C/c1ccc(Cl)c(Cl)c1)NCCCCCN1CCC(NC(=O)Nc2ccc(F)c(Cl)c2)CC1	3.93%
CCOCCCNc1sc(S(=O)(=O)c2ccccc2)nc1S(=O)(=O)c1ccc(C)cc1	8.93%
CCN(CCN(C)C)Cc1ccc(-c2ccc(NS(=O)(=O)c3cccc4cccnc34)cc2)cc1	14%
O=C(CCc1nc2c(cnn2-c2ccccc2)c(=O)[nH]1)NC1CCSc2ccccc21 (stereo unspecified)	0.18%
O=C(/C=C/c1cccc(OC(F)(F)F)c1)NCCCCCN1CCC(c2c[nH]c3ccccc23)CC1	1.81%
COc1ccc(Nc2nc(C)cc(NC3CCCC3)n2)cc1	29.2%
O=C(/C=C/c1ccc(Cl)c(Cl)c1)NCCCCCN1CCC(NC(=O)Nc2ccc(OC(F)F)cc2)CC1	-1.59%
O=C(c1cccs1)N1CCN(c2ccc([N+](=O)[O-])c(NC3CC3)c2)CC1	1.35%
COc1ccc2nccc([C@H](O)CN3CCC(NCc4cc(C)c5c(c4)OCCO5)CC3)c2n1	5.84%
O=S(=O)(c1cc(Cl)sc1Cl)N(CCC(O)(C(F)(F)F)C(F)(F)F)Cc1cccc(O)c1	0.79%
CN(C)c1ccc(-c2nc3cc(N)ccc3[nH]2)cc1	-2.7%
Cn1cncc1-c1ccc2ncnc(Nc3ccc4c(cnn4Cc4ccccc4)c3)c2c1	1.39%

Biological target: Hexose transporter 1 (Plasmodium falciparum) (UniProt O97467)
Test: ST_JUDE_LEISH: Cytotoxicity at 2uM final concentration against transgenic Leishmania Mexicana promastigotes LmPfHT that are glucose transport deficient and complemented with the Plasmodium falciparum hexose transporter. Activity is measured by DNA content using SYBR green in vitro
Type: functional

SMILES	inhibition
O=C(Nc1cccc(-c2cccc(-c3nc4cc(C(F)(F)F)ccc4[nH]3)c2)c1)c1csnn1	9.97%
O=C(O[C@@H]1CN[C@H](C#Cc2cc3ncnc(Nc4ccc5c(cnn5Cc5cccc(F)c5)c4)c3s2)C1)N1CCCC1	0.19%
Cc1cccc(C)c1CNc1nc(N2CCOCC2)cc2c(C)c(C)[nH]c12	3.43%
COc1ccc(-c2ccc(NC(=O)c3ccc(Cl)cc3)cc2)cc1CN(C)CCN(C)C	4.95%
COc1ccc(C=NN=c2c3ccccc3[nH]c3ccccc23)c2ccccc12	5.85%
O=C(Nc1ccc(Cn2ncc(N3CCCNCC3)c(Cl)c2=O)cc1)Nc1cccc(C(F)(F)F)c1	1.58%
Nc1c(-c2ccc(C(=O)NCCNCc3ccccc3)cc2)cnn1-c1ccc(C(F)(F)F)cc1	2.76%
c1cc(Nc2nccc(-c3cnn4ncccc34)n2)cc(-c2cnco2)c1	45.8%
COc1ccc2ncc(F)c(CCN3CCC(NCc4cc(C)c5c(c4)OCCO5)CC3)c2n1	15.4%
CC(CNc1nc(NCC(c2ccccc2)c2ccccc2)c2nc[nH]c2n1)c1ccccc1 (stereo unspecified)	5%
CC(C)c1cccc(C(C)C)c1NC(=O)NNC(=O)c1ccc(CCN2CCC(c3nc(COCC(F)(F)F)c(-c4ccc(F)cc4)o3)CC2)cc1	11.4%
Cc1cc([N+](=O)[O-])ccc1N1CCN(CCCCNC(=O)c2ccc(NC(=O)c3ccc(Cl)cc3)cc2)CC1	4.19%
N=C(N)Nc1nc(-c2ccc(NCc3ccc(CNc4cccc(-c5csc(NC(=N)N)n5)c4)cc3)cc2)cs1	1.69%
CN(C)c1ccc(CN2CCC(CNC(=O)c3cc(-c4ccccc4F)cs3)C2)cc1 (stereo unspecified)	1.98%
CC(C)N(Cc1ccc(-c2ccc(C(F)(F)F)cc2)cc1)C(=O)Cn1c(SCc2cccc(F)c2F)cc(=O)c2cc(CN3CCCCC3)ccc21	1.78%
COc1cc(Cc2cnc(NCCN3CCNCC3)nc2N)ccc1OCc1ccc(C(F)(F)F)cc1	4.49%
CCn1c(-c2nonc2N)nc2c(-c3cccc(NC(=O)Nc4cccc(C#N)c4)c3)ncc(OCCCN)c21	2.23%
Nc1ncc(-c2ccc(F)c(Cl)c2)c(N)n1	4.76%
CC(C)[C@H](NC(=O)c1ccc(O)c(-c2cccc(C(F)(F)F)c2)c1)C(=O)NCCN1CCCCC1	-0.52%
CCCCCCCCc1c(C)nc(C)c(C#N)c1O	6.51%

SMILES	inhibition
O=C(Nc1cccc(CN2CCCN(Cc3cccc(O)c3)CC2)c1)c1ccc2ccccc2c1	1.53%
O=C(Nc1nc2cc(S(=O)(=O)NCCc3ccc(F)cc3)ccc2n1CCCn1ccnc1)c1ccc(Cl)cc1	2.83%
Cc1c(CNCCN2CCCCC2)c(C(=O)O)c(C)n1Cc1ccc(Cl)cc1	0.33%
N=C(N)NN=Cc1ccc2c(c1)Cc1ccccc1-2	8.08%
O=C(NCCCCCN1CCC(c2c[nH]c3ccccc23)C1)Nc1ccc(Cl)c(Cl)c1 (stereo unspecified)	3.21%
Cc1ccccc1C1CCN(C2CCC(NC(=O)/C=C/c3ccc(C(F)(F)F)cc3F)CC2)CC1 (stereo unspecified)	0.43%
CN(C)c1cc(C(=O)N[C@@H](Cc2ccccc2)[C@H](O)CNC2CCCCC2)cc2[nH]ccc12	4.72%
CC(C)CNC(=S)N1CCCN(c2nc3ccc(Cl)cc3s2)CC1	2.71%
O=C(/C=C/c1ccc(Cl)c(Cl)c1)NCCCCCN1CCC(NC(=O)Nc2ccc(F)c(Cl)c2)CC1	4.82%
CCOCCCNc1sc(S(=O)(=O)c2ccccc2)nc1S(=O)(=O)c1ccc(C)cc1	8.79%
CCN(CCN(C)C)Cc1ccc(-c2ccc(NS(=O)(=O)c3cccc4cccnc34)cc2)cc1	11.3%
O=C(CCc1nc2c(cnn2-c2ccccc2)c(=O)[nH]1)NC1CCSc2ccccc21 (stereo unspecified)	1.79%
O=C(/C=C/c1cccc(OC(F)(F)F)c1)NCCCCCN1CCC(c2c[nH]c3ccccc23)CC1	0.75%
COc1ccc(Nc2nc(C)cc(NC3CCCC3)n2)cc1	26.2%
O=C(/C=C/c1ccc(Cl)c(Cl)c1)NCCCCCN1CCC(NC(=O)Nc2ccc(OC(F)F)cc2)CC1	-0.5%
O=C(c1cccs1)N1CCN(c2ccc([N+](=O)[O-])c(NC3CC3)c2)CC1	0.57%
COc1ccc2nccc([C@H](O)CN3CCC(NCc4cc(C)c5c(c4)OCCO5)CC3)c2n1	8.31%
O=S(=O)(c1cc(Cl)sc1Cl)N(CCC(O)(C(F)(F)F)C(F)(F)F)Cc1cccc(O)c1	0.45%
CN(C)c1ccc(-c2nc3cc(N)ccc3[nH]2)cc1	3.58%
Cn1cncc1-c1ccc2ncnc(Nc3ccc4c(cnn4Cc4ccccc4)c3)c2c1	2.21%

— ChEMBL document CHEMBL3433997, “St. Jude Leishmania screening dataset” (2016)
